# In the supplement of paper PMC6555819:
# Test system: VDR homodimer (NR concentration 270 nM)
# Experiment: PBM binding z-score (relative to random genomic background probes); higher = stronger binding; sequences stand for … in GC…GCGATTGACAGCGTAGAATGAAGG
# Method in brief: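 Custom Agilent 4×180K protein-binding microarrays carried double-stranded probes. Their 34-nt variable regions held direct-repeat seeds, single-nucleotide variants, half-site ablations and random human genomic background sequences. Arrays were incubated 1 h with ligand-free nuclear receptor dimers in PBS pH 7.4, 2% milk, 0.02% Triton X-100, 1 mM DTT, 0.2 mg/mL BSA and 0.4 mg/ml salmon testes DNA. Antibodies against each partner (one per run) detected binding, and scanned fluorescence was regression-normalized. Binding z-scores use random background probes as reference.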
row,Sequence,PBM binding z-score
1,CCGAGTAGGTTATGGGGCATTAAGGCAACGGTGA,0.0646
2,CCAGACAGGTGAGTAGGTAACTCAGCCTCGATTA,-0.162
3,CCTATTTGGTCAAGGTCACACACGCTATAGGTAC,3.03
4,TCTATTAGTTGATTACGGCAACCGAAACAGCGGA,0.575
5,ATATGTACGTTACATCCGGGTCATTCAGGCTATG,2.95
6,CCTTACGGGTCACTCCAGGTTATAGTATCGGAGT,1.7
7,TCTTGTAGATCAAGCAGGTTTAGAAAGCCTGAGT,0.0833
8,CGTCCAAGTTCAATGCTAGGTCAGTGAAAGCATT,4.43
9,AGAACGAGGGCAATGAGTTGAGAGCACGGGTGGC,2.08
10,CGTCCAAGGTCAAGGTCAGAGAAAGAGACTCGAA,3.04
11,ATCGAAAGGTCGTGAGGTGAGTATGCAGAAAGGC,0.782
12,TCGAGTAGGTTACCAATGGGGCATTCTGCTTTCT,-0.862
13,CCTTTCGGGTCACGAGGTTATAGCACGACGAGCG,2.77
14,ACAGACAGGTGAGTGAAGGAAACTCAGCTGGACG,-0.21
15,CTACCCAGGTGAACAAGGTCGTTGATTACTATTC,1.92
16,CCTAGTTGGTCAAGGTCACACTCGCTATAGGTAC,3.42
17,CAAACTAGGTCAAGGTCAAACTCGGTTTGTGCCA,3.81
18,ACTAGCAGGCCAAGATTGGGTCACTCAAACAAAG,0.0162
19,CCTACTGGGCCAAGGTCCTTGATCAGTCAAAGCA,-0.774
20,GCGACTGGGGCAATGCAGGTTACCATAAGGTTGG,-0.0846

row,Sequence,PBM binding z-score
1,TCTTGTAGATCAAAAGAGGTTAAGAAAGTGCGCT,0.274
2,CCAGACAGGTGAAAGGTAAATCAGTCTGGTACGC,0.0909
3,TCTAGCAGGCCAGAGGTTCACTCAAGAGGTACGG,1.54
4,TCTTGTAAATCAGCAGGTTAAGAAAGCTGGCCAA,-0.269
5,TCTAGCAGGCCAGAGAGTCACTCAAGAGGTACGG,-0.865
6,CCTACTGGGCCGCGAAAGGTCATTGATTCAGTGA,2.12
7,CAAACTAGGTCAAGAGGTCAATGTCCGCTTCCCG,4.02
8,AGAACGAGGGGAATGAGTTGATAGCACGGGTGGC,0.812
9,CTACCAAGGTGAACAAGGTCCTTGATTACTATTC,0.358
10,CCTACTGGGCCATCACGTCATTGATATCAACGTT,-0.136
11,TCTCGGAGGACACGAAAGGTCAGAGCGCGACATC,1.22
12,ATATGTAGGTTAAGGGTCATTCAGGTTGGTTCGC,4.42
13,TCTCGGAGGACACGAAAGGTCAGCGCTCGACATC,1.13
14,CGAACTCGGTCAGAACAGGACAGTGAAGGATGAT,0.368
15,GCGACTGGGACAAAGCAGGTTACCATAAGGTTGG,-0.161
16,ATCGAAAGGTCGACGAGGTGAGTACACACCGTTT,2.27
17,TCGAGTAGGTTAGTCGGGGCCTTCAGCCAACATA,-0.455
18,CCTACTGGGCCAAAGGTCGTTGATTCCAATGCTC,0.435
19,ATCTCTAGGTAACAAGCTCAGTGAAAGAGAGGAC,-0.048
20,TCTTGTAGATCAACAGAGGTTAAGAAAGTGCGCT,0.274
